# For part of these data: Measured potencies and affinities stand elsewhere. The source made the active and inactive calls.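 How the source made its calls, unless noted: active means primary screen activator hit with a dose response curve and TRPC4 channel activation at any tested dose; inactive means no activation, no dose response, or not a primary hit.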
# Key:
# [1] = system: TRPC4 beta (transient receptor potential cation channel C4), mouse; assay: TRPC4 cation channel opening, retest – cell-based, Fluo4 calcium, HEK293 TRPC4beta/mu-opioid, duplicates, 10 µM, confirmation (AID 2426;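 active means fluorescence ratio normalized to control raised more than 50% in primary screen plus both repeat runs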); settings: Fluo4 calcium fluorescence, at 10 µM; active compounds read high
# [2] = system: transient receptor potential cation channel C4 beta (TRPC4), mouse; assay: TRPC4 cation channel opening, second retest – cell-based, second round, Fluo4, HEK293 TRPC4beta/mu-opioid, 1 µM, confirmation (AID 2461;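 active means primary screen active and over 50% activation in each of two duplicate runs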); settings: Fluo4 calcium fluorescence, at 1 µM; active compounds read high
# [3] = system: TRPC4 (transient receptor potential cation channel C4 beta), mouse; assay: potentiation of DAMGO EC20 TRPC4 response – cell-based, second round, Fluo-4, HEK293 TRPC4beta/mu-opioid, 1 µM, confirmation (AID 2554;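 active means primary screen hit whose fluorescence ratio, in both repeats, exceeds the weak agonist control mean by 3 SD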); settings: DAMGO EC20, Fluo-4 calcium flux, at 1 µM; active compounds read high
# [4] = system: TRPC4 beta (transient receptor potential cation channel C4), mouse; assay: potentiation of DAMGO EC20 TRPC4 response – cell-based, Fluo-4, HEK293 TRPC4beta/mu-opioid, confirmation (AID 2555;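 active means primary screen hit whose calcium fluorescence ratio, in both repeats, exceeds the weak agonist control mean by 3 SD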); settings: DAMGO EC20, Fluo-4 calcium flux, at 10 µM; active compounds read high
# [5] = target: Short transient receptor potential channel 4 (Mus musculus) (UniProt Q9QUQ5); assay: blockers of DAMGO-evoked TRPC4 calcium flux – cell-based, Fluo4, HEK293 TRPC4beta/mu-opioid, confirmation (AID 2636;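 active means calcium signal cut by more than 3 SD below the full-agonist control yet still positive, in both repeats and the earlier primary screen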); settings: at 10 µM; active compounds read high
# [6] = target: Short transient receptor potential channel 4 (Mus musculus) (UniProt Q9QUQ5); assay: blockers of DAMGO-evoked TRPC4 calcium flux – cell-based, second round, Fluo4, HEK293 TRPC4beta/mu-opioid, 1 µM, confirmation (AID 2637;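 active means calcium signal ratio cut to more than 3 SD under the fully stimulated control mean yet still positive, in both repeats and the primary screen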;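 on inhibition: percent of integrated ratio relative to wells lacking test compound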); settings: at 1 µM; active compounds read high
# [7] = target: Short transient receptor potential channel 4 (Mus musculus) (UniProt Q9QUQ5); assay: calcium entry via TRPC4 opening agents – cell-based, HEK293 TRPC4/mu-opioid, Fluo-4 calcium, dose response (AID 434937)
# [8] = target: Short transient receptor potential channel 4 (Mus musculus) (UniProt Q9QUQ5); assay: potentiation of DAMGO-evoked TRPC4 calcium signal – cell-based, HEK293 TRPC4/mu-opioid, Fluo-4 calcium, EC20 DAMGO, dose response (AID 434941;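 active means earlier screen potentiator hit that boosts the TRPC4 ion channel at some dose, with a dose response; inactive means no potentiation, no dose response, or not a prior hit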;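 further: calcium entry triggered by an EC20 dose of DAMGO at the co-expressed mu-opioid receptor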)
# [9] = target: Short transient receptor potential channel 6 (Mus musculus) (UniProt Q61143); assay: TRPC6 blockade by TRPC4 inhibitor hits – cell-based, HEK293, membrane potential dye, duplicate, selectivity assay for TRPC4 inhibitor project, confirmation (AID 434948;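 active means active in primary screen and both duplicates, each dropping signal beyond three positive-control SD with fluorescence still positive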); settings: HEK293 TRPC6, membrane potential dye fluorescence, at 10 µM, stimulated with maximal-effect acetylcholine; active compounds read high
# [10] = target: Short transient receptor potential channel 6 (Mus musculus) (UniProt Q61143); assay: TRPC6 opening by TRPC4 activator hits – cell-based, HEK293, membrane potential dye, duplicate, selectivity assay for TRPC4 activator project, confirmation (AID 434950;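 active means membrane potential signal rise above negative control mean plus 3 SD in both duplicates, also active in the earlier TRPC4 screen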;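 on activation: 0% = buffer only wells and 100% = acetylcholine maximal-effect wells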); settings: HEK293 TRPC6, membrane potential fluorescence, at 10 µM; activation: active compounds read high; outcome: activation
# [11] = target: Short transient receptor potential channel 6 (Mus musculus) (UniProt Q61143); assay: positive modulators of mouse TRPC6 channel – HEK293 cells, membrane potential dye, duplicate, selectivity assay for TRPC4 potentiator project, confirmation (AID 434952;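 active means compound raising the membrane signal above positive-control mean plus 3 SD in both repeats, and a primary screen hit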); settings: HEK293 TRPC6, membrane potential dye fluorescence, at 10 µM, maximal acetylcholine added after compound; active compounds read high
# [12] = target: Short transient receptor potential channel 4 (Mus musculus) (UniProt Q9QUQ5); assay: calcium flux activators in TRPC4/5HT1a cells, counter-screen for TRPC4 activator project, cell-based, second counter screen, HEK293 TRPC4/5HT1a, Fluo-4 (AID 434977;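 active means calcium signal rise above buffer-control mean plus 5 SD in both duplicates, and also a hit in the primary screen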); settings: Fluo-4 calcium flux, at 10 µM; active compounds read high
# [13] = serotonin-gated TRPC4 signal block – cell-based, second counter screen, HEK293 TRPC4/5HT1a, Fluo-4, counter-screen for TRPC4 inhibitor project, confirmation (AID 434978;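 active means primary screen active whose calcium signal fell more than 3 SD beyond the full-serotonin control mean in both duplicate plates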;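 on outcome: serotonin given first at submaximal then at maximal dose after compound preincubation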); settings: Fluo-4 calcium flux, at 10 µM, serotonin added to trigger calcium flux; active compounds read high
# [14] = system: TRPC4 (mouse), co-expressed with 5HT1a in HEK293; assay: enhancement of serotonin-evoked TRPC4 response – cell-based, second counter screen, HEK293 TRPC4/5HT1a, Fluo-4, counter-screen for TRPC4 potentiator project, confirmation (AID 434979;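 active means signal rise over 3 SD above mean of control wells given weak agonist, in both repeats and first screen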); settings: Fluo-4 calcium flux, at 10 µM, serotonin added at its EC20 dose; active compounds read high
# [15] = nonspecific calcium rise without TRPC4 – cell-based, HEK293 mu-opioid receptor line, counter-screen for TRPC4 activator project, confirmation (AID 449723;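 active means hit in primary screen, with calcium signal over 5 SD above buffer well mean in both duplicates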;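 further: counter screen cells carry the mu-opioid receptor alone and lack TRPC4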); settings: HEK293 mu-opioid cells, Fluo-4 calcium fluorescence, at 10 µM; active compounds read high
# [16] = nonspecific potentiation of DAMGO calcium response – cell-based, HEK293 mu-opioid receptor line, counter-screen for TRPC4 allosteric potentiator project, confirmation (AID 449724;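 active means calcium signal rise more than 3 SD above the low-dose agonist control mean, in both duplicate plates and the primary screen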); settings: HEK293 mu-opioid receptor cells, Fluo-4 calcium flux, at 10 µM, compound added before EC20 DAMGO stimulus; active compounds read high
# Chain of Short transient receptor potential channel 6 (Mus musculus) (Q61143 whole entry, looked up): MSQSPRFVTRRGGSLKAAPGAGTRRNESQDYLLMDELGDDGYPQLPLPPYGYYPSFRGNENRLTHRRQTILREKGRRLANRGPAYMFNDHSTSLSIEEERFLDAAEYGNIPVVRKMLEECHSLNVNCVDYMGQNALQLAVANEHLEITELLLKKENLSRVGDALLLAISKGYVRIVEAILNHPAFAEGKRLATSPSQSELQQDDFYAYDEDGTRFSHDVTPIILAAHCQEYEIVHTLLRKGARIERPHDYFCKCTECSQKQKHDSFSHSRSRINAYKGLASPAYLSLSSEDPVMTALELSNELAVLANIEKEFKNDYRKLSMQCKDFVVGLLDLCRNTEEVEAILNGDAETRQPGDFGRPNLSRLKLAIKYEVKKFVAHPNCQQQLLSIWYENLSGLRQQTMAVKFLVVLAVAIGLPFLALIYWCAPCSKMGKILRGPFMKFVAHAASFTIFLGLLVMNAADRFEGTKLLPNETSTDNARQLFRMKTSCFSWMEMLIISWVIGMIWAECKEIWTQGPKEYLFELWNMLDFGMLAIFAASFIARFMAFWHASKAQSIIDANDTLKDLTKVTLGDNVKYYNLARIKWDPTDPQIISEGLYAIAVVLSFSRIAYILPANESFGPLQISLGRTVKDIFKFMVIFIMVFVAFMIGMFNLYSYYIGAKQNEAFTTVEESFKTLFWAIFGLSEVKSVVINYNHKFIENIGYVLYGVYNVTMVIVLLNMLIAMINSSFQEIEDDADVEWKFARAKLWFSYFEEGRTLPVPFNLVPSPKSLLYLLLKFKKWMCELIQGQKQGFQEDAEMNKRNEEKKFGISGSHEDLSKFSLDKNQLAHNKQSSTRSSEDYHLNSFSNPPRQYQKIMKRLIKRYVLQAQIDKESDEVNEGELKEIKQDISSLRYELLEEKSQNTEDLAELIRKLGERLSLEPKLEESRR
# Chain of Short transient receptor potential channel 4 (Mus musculus) (Q9QUQ5 whole entry, looked up): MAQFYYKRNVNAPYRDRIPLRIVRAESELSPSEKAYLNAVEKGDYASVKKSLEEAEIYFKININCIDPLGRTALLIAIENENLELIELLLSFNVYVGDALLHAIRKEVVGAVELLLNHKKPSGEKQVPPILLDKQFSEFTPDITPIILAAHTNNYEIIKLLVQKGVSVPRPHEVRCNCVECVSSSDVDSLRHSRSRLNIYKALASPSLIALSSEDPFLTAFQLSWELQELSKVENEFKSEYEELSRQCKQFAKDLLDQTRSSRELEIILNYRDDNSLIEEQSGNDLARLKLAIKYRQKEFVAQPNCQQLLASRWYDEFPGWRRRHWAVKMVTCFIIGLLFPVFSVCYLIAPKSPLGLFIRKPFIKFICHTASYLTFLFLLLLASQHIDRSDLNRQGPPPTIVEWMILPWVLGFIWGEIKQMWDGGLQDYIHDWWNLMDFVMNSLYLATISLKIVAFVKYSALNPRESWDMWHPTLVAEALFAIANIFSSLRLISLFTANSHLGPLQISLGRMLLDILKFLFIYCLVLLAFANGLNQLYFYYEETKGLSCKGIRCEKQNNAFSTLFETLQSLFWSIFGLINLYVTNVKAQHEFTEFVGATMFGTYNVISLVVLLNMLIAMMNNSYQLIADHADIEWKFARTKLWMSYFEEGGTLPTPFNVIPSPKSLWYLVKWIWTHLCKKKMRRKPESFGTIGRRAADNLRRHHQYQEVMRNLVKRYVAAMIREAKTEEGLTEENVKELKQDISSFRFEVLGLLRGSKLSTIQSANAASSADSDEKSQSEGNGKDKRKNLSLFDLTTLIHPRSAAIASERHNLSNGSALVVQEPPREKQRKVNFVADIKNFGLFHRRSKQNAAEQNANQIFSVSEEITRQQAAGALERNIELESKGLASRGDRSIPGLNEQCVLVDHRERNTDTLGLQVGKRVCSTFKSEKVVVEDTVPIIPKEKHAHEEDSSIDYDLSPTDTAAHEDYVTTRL
smiles,measurement,setting,value
O=C(CSc1nnc(-c2ccc(Cl)cc2Cl)n1C1CCCCC1)NC1CCS(=O)(=O)C1 (stereo not given),outcome,[1],inactive
same,outcome,[2],inactive
same,outcome,[3],inactive
same,outcome,[4],inactive
same,inhibition,[5],82% (active)
same,outcome,[6],inactive
same,outcome,[7],inactive
same,outcome,[8],inactive
same,outcome,[9],inactive
same,outcome,[10],inactive
same,outcome,[11],inactive
same,outcome,[12],inactive
same,outcome,[13],inactive
same,outcome,[14],inactive
same,outcome,[15],inactive
same,outcome,[16],inactive
CCc1ccc2nc(N=C(N)N)nc(C)c2c1,outcome,[1],inactive
same,outcome,[2],inactive
same,outcome,[3],inactive
same,outcome,[4],inactive
same,inhibition,[5],93% (active)
same,outcome,[6],inactive
same,outcome,[7],inactive
same,outcome,[8],inactive
same,outcome,[9],inactive
same,outcome,[10],inactive
same,outcome,[11],inactive
same,outcome,[12],inactive
same,outcome,[13],inactive
same,outcome,[14],inactive
same,outcome,[15],inactive
same,outcome,[16],inactive
CCOC(=O)C1=NN(c2ccccc2C)C2=NC(C)=C(C(=O)OC)C(c3cccc(OC)c3)N12 (stereo not given),outcome,[1],inactive
same,outcome,[2],inactive
same,outcome,[3],inactive
same,outcome,[4],inactive
same,inhibition,[5],75% (active)
same,outcome,[6],inactive
same,outcome,[7],inactive
same,outcome,[8],inactive
same,outcome,[9],inactive
same,outcome,[10],inactive
same,outcome,[11],inactive
same,outcome,[12],inactive
same,inhibition,[13],20.5% (active)
same,outcome,[14],inactive
same,outcome,[15],inactive
same,outcome,[16],inactive
COc1cc2c(cc1OC)C(C)N(CCc1ccc(Cl)cc1)CC2 (stereo not given),outcome,[1],inactive
same,outcome,[2],inactive
same,outcome,[3],inactive
same,outcome,[4],inactive
same,inhibition,[5],75% (active)
same,outcome,[6],inactive
same,outcome,[7],inactive
same,outcome,[8],inactive
same,outcome,[9],inactive
same,outcome,[10],inactive
same,outcome,[11],inactive
same,outcome,[12],inactive
same,outcome,[13],inactive
same,outcome,[14],inactive
same,outcome,[15],inactive
same,outcome,[16],inactive
Cc1cc(Nc2ccc(C)c(C)c2)c2ccccc2n1,outcome,[1],inactive
same,outcome,[2],inactive
same,outcome,[3],inactive
same,outcome,[4],inactive
same,inhibition,[5],99% (active)
same,inhibition,[6],42% (active)
same,outcome,[7],inactive
same,outcome,[8],inactive
same,inhibition,[9],35.5% (active)
same,outcome,[10],inactive
same,outcome,[11],inactive
same,outcome,[12],inactive
same,inhibition,[13],30.8% (active)
same,outcome,[14],inactive
same,outcome,[15],inactive
same,outcome,[16],inactive
CN(Cc1cnn(C)c1)C(=O)c1ccc(OC2CCN(CCc3ccccc3)CC2)cc1,outcome,[1],inactive
same,outcome,[2],inactive
same,outcome,[3],inactive
same,outcome,[4],inactive
same,inhibition,[5],88% (active)
same,inhibition,[6],59% (active)
same,outcome,[7],inactive
same,outcome,[8],inactive
same,outcome,[9],inactive
same,outcome,[10],inactive
same,outcome,[11],inactive
same,outcome,[12],inactive
same,outcome,[13],inactive
same,outcome,[14],inactive
same,outcome,[15],inactive
same,outcome,[16],inactive
CCOc1ccccc1N(CC)C(=O)c1nn(C)c2c1CSc1ccccc1-2,outcome,[1],inactive
same,outcome,[2],inactive
same,outcome,[3],inactive
same,outcome,[4],inactive
same,inhibition,[5],95% (active)
same,inhibition,[6],40% (active)
same,outcome,[7],inactive
same,outcome,[8],inactive
same,outcome,[9],inactive
same,outcome,[10],inactive
same,outcome,[11],inactive
same,outcome,[12],inactive
same,inhibition,[13],18.7% (active)
same,outcome,[14],inactive
same,outcome,[15],inactive
same,outcome,[16],inactive
N#Cc1c(N2CCCCC2)nc(N)c2c(N)nc3c(c12)CC(c1ccccc1)O3 (stereo not given),outcome,[1],inactive
same,outcome,[2],inactive
same,outcome,[3],inactive
same,outcome,[4],inactive
same,inhibition,[5],87% (active)
same,inhibition,[6],49% (active)
same,outcome,[7],inactive
same,outcome,[8],inactive
same,outcome,[9],inactive
same,outcome,[10],inactive
same,outcome,[11],inactive
same,outcome,[12],inactive
same,inhibition,[13],31.5% (active)
same,outcome,[14],inactive
same,outcome,[15],inactive
same,outcome,[16],inactive
O=C1COc2ccc(N3C(=O)C=CC3=O)cc2N1,outcome,[1],inactive
same,outcome,[2],inactive
same,outcome,[3],inactive
same,outcome,[4],inactive
same,inhibition,[5],88% (active)
same,outcome,[6],inactive
same,outcome,[7],inactive
same,outcome,[8],inactive
same,outcome,[9],inactive
same,outcome,[10],inactive
same,outcome,[11],inactive
same,outcome,[12],inactive
same,inhibition,[13],31.1% (active)
same,outcome,[14],inactive
same,outcome,[15],inactive
same,outcome,[16],inactive
CCCc1nc2ccccc2n1Cc1ccccc1OC,outcome,[1],inactive
same,outcome,[2],inactive
same,outcome,[3],inactive
same,outcome,[4],inactive
same,inhibition,[5],88% (active)
same,outcome,[6],inactive
same,outcome,[7],inactive
same,outcome,[8],inactive
same,outcome,[9],inactive
same,outcome,[10],inactive
same,outcome,[11],inactive
same,outcome,[12],inactive
same,inhibition,[13],32.4% (active)
same,outcome,[14],inactive
same,outcome,[15],inactive
same,outcome,[16],inactive
COCCNc1c2c(nc3ccccc13)CCC2,outcome,[1],inactive
same,outcome,[2],inactive
same,outcome,[3],inactive
same,outcome,[4],inactive
same,inhibition,[5],100% (active)
same,inhibition,[6],57% (active)
same,outcome,[7],inactive
same,outcome,[8],inactive
same,inhibition,[9],37.5% (active)
same,outcome,[10],inactive
same,outcome,[11],inactive
same,outcome,[12],inactive
same,inhibition,[13],11.8% (active)
same,outcome,[14],inactive
same,outcome,[15],inactive
same,outcome,[16],inactive
Cn1c(-c2ccc(F)cc2)cnc1NCc1ccc(F)cc1F,outcome,[1],inactive
same,outcome,[2],inactive
same,outcome,[3],inactive
same,outcome,[4],inactive
same,inhibition,[5],88% (active)
same,inhibition,[6],46% (active)
same,outcome,[7],inactive
same,outcome,[8],inactive
same,outcome,[9],inactive
same,outcome,[10],inactive
same,outcome,[11],inactive
same,outcome,[12],inactive
same,inhibition,[13],29.9% (active)
same,outcome,[14],inactive
same,outcome,[15],inactive
same,outcome,[16],inactive
O=C(COC(=O)C1CC1)Nc1nc(-c2ccc(F)c(F)c2)cs1,outcome,[1],inactive
same,outcome,[2],inactive
same,outcome,[3],inactive
same,outcome,[4],inactive
same,inhibition,[5],70% (active)
same,outcome,[6],inactive
same,outcome,[7],inactive
same,outcome,[8],inactive
same,outcome,[9],inactive
same,outcome,[10],inactive
same,outcome,[11],inactive
same,outcome,[12],inactive
same,inhibition,[13],41.5% (active)
same,outcome,[14],inactive
same,outcome,[15],inactive
same,outcome,[16],inactive
c1csc(CNc2nc(-c3cccs3)nc3ccccc23)c1,outcome,[1],inactive
same,outcome,[2],inactive
same,outcome,[3],inactive
same,outcome,[4],inactive
same,inhibition,[5],78% (active)
same,outcome,[6],inactive
same,outcome,[7],inactive
same,outcome,[8],inactive
same,outcome,[9],inactive
same,outcome,[10],inactive
same,outcome,[11],inactive
same,outcome,[12],inactive
same,inhibition,[13],29.7% (active)
same,outcome,[14],inactive
same,outcome,[15],inactive
same,outcome,[16],inactive
O=C(NCCCN1CCOCC1)c1ccc(NC(=O)C2COc3ccccc3O2)cc1 (stereo not given),outcome,[1],inactive
same,outcome,[2],inactive
same,outcome,[3],inactive
same,outcome,[4],inactive
same,outcome,[5],inactive
same,outcome,[6],inactive
same,outcome,[7],inactive
same,outcome,[8],inactive
same,outcome,[9],inactive
same,activation,[10],49.5% (active)
same,outcome,[11],inactive
same,outcome,[12],inactive
same,outcome,[13],inactive
same,outcome,[14],inactive
same,outcome,[15],inactive
same,outcome,[16],inactive

# From PubChem BioAssay
